This is a sample that favours compounds with a hit; in the whole collection about 2.7% have one here.
MsrA inhibitor: bovine MsrA inhibition. purified bovine MsrA, absorbance read-out. inhibition, % at 15.5 µM. hit rate 0.75% among 360,000. AID 651718; in the data active means inhibition above about 4.5%;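 further: 0% = vehicle wells with enzyme and 100% = reference inhibitor wells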
MsrA act: activators of bovine methionine sulfoxide reductase A; activation, % at 10.6 µM; hit rate 0.3% among 360,000; purified bovine MsrA, absorbance read-out; in the data active means activation above about 7.5%;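 further: 0% = vehicle and 100% = reference activator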
rCAG binder: molecules binding r(CAG) RNA repeats. r(CAG) RNA repeat, TO-PRO-1 dye displacement fluorescence. hit rate 1.3% among 370,000. inhibition, % at 3 µM. AID 651821;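 active means inhibition above the plate cutoff, the mean of all test compounds on that plate plus 3 SD, cut at about 35% in these data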;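 further: 0% = DMSO alone and 100% = 100 µM mitoxantrone as full dye displacement; higher means more dye released from RNA so lower well fluorescence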
NadD block: blocks S. aureus nicotinate mononucleotide adenylyltransferase; purified NadD enzyme, colorimetric absorbance read-out; inhibition, % at 20 µM; hit rate 0.78% among 360,000; in the data active means inhibition above about 26%
* = called active by the depositor.

For COc1cc(C2C3=C(CCCC3=O)Nc3[nH]n(-c4ccccc4)c(=O)c32)ccc1OC(C)=O (centres undefined) the results were MsrA inhibitor 4.6*, MsrA act -3.5, rCAG binder 16.6 and NadD block -4.4.
For C#CCOCCOCCOCCNc1nc(N2CCN(C(=O)CCCCCCCCCCNC(=O)[C@H]([C@@H](C)CC)n3cc(CCCCCN)nn3)CC2)nc(N2CCN(C(=O)CCCCCCCCCCNC(=O)[C@H](CO)n3cc(CCCCCN)nn3)CC2)n1 the results were MsrA act 6.9 and NadD block 21.3.
Screening Cc1cc2cc(C(c3nnnn3CC3CCCO3)N3CCCc4ccccc43)c(=O)[nH]c2cc1C (centres undefined) returned MsrA inhibitor 4.6*, MsrA act -1.6, rCAG binder 1.1 and NadD block 9.3.
Screening O=C1NN(c2ccccc2)C(=O)/C1=C/c1ccc(Sc2ccc(Cl)cc2)o1 returned MsrA inhibitor 1.1, MsrA act -7.5, rCAG binder 31.0 and NadD block 52.4*.
O=C(Cc1cccs1)N1CCN(S(=O)(=O)c2ccc(F)c(F)c2)CC1 was read as MsrA inhibitor -0.3, MsrA act -2.6, rCAG binder 5.5 and NadD block 13.1.
Screening COc1cccc(N=Nc2c(N)[nH]n3c(=O)cc(-c4ccccc4)nc23)c1 returned MsrA inhibitor 0.1, MsrA act -3.6, rCAG binder 12.9 and NadD block 41.9*.
COC(=O)[C@H]1C[C@@]2(n3ccc4ccccc43)c3ccccc3N(S(=O)(=O)c3ccccc3)[C@H]2N1C(=O)CNC1CCCCC1 was read as rCAG binder 7.4.
`COc1cc(/C=C/C(=O)Nc2ccc3nc4n(c(=O)c3c2)CCCC4)cc(OC)c1OC` gave MsrA inhibitor 4.6*, MsrA act -3.0, rCAG binder 4.0 and NadD block -8.1.
Cc1nc2ccc(NS(=O)(=O)c3ccc(F)c(C)c3)cc2[nH]1 was read as MsrA inhibitor 1.0, MsrA act -1.4, rCAG binder -0.9 and NadD block -4.1.
Cc1cc2c(SCC(=O)Nc3cccc(O)c3)ncnc2s1 was read as MsrA inhibitor 1.2, MsrA act -4.4, rCAG binder 53.7* and NadD block 7.2.
O=C(O)COc1ccc(/C=C/C(=O)c2ccc3ccccc3c2)cc1 was read as MsrA act -2.8 and NadD block 1.2.
For CCn1c(C)cc(/C=C2\NC(=O)N(CC(=O)Nc3cccc(C)c3)C2=O)c1C the results were MsrA inhibitor 3.7, MsrA act -4.6, rCAG binder 24.7 and NadD block 43.3*.
CCn1c(O)c(/C=C/C=C/C=Nc2ccccc2)sc1=S was read as MsrA inhibitor 0.6, MsrA act -2.5, rCAG binder 19.2 and NadD block 3.9.
For Cn1c(=O)c(C(=O)NNC(=O)c2ccc(Br)cc2)c(O)c2ccccc21 the results were MsrA inhibitor 1.9, MsrA act 2.0, rCAG binder 0.5 and NadD block 25.0.
Screening COc1ccc(C(=O)Nc2ccc(NC(=O)c3ccco3)cc2)cc1 returned MsrA inhibitor 0.6, MsrA act -7.9, rCAG binder 0.5 and NadD block -5.0.
Cc1cc(/C=N/Nc2ccc([N+](=O)[O-])cn2)c(C)n1-c1ccccc1 was read as MsrA inhibitor 2.2, MsrA act -1.9, rCAG binder 15.8 and NadD block 31.3*.
`O=C(N/N=C/c1ccc(Sc2ccccn2)o1)c1cc2ccccc2cc1O` gave MsrA act -3.4 and NadD block 62.2*.
Screening CC(CCC(C)C(C)(C)C)[C@@H]1CC[C@H]2C3C[C@H](OS(O)(=S)=S)[C@H]4C[C@H](OS(O)(=S)=S)[C@@H](OS(O)(=S)=S)C[C@]4(C)[C@H]3CC[C@]12C (some centres undefined) (tested in a mixture with another compound) returned MsrA act -5.3 and NadD block 53.0*.
Screening COCCn1c(C)cc(/C=N/NC(=O)c2cc3ccccc3cc2O)c1C returned MsrA act -3.2 and NadD block 35.5*.
`CC(C)(C)c1cc(NC(=O)Nc2ccccc2)no1` gave MsrA inhibitor -0.6, MsrA act 8.2*, rCAG binder -0.5 and NadD block -7.1.
`O=C(NCc1ccc(F)cc1)C1CCCN1S(=O)(=O)c1cccc2nsnc12` (centres undefined) gave MsrA inhibitor 1.3, MsrA act -0.4, rCAG binder -2.8 and NadD block 3.5.
Screening C#CCOCCOCCOCCNc1nc(N2CCN(C(=O)CCCCCCCCCCNC(=O)Cn3cc(CCCCCN)nn3)CC2)nc(N2CCN(C(=O)CCCCCCCCCCNC(=O)[C@H]([C@@H](C)CC)n3cc(CCCCN=C(N)N)nn3)CC2)n1 returned MsrA act -3.7 and NadD block 43.3*.

High-throughput results from PubChem BioAssay.
